The results in this text go back to PubChem BioAssay (NCATS).

Structures are written as SMILES. Records with an inconclusive call do not appear. A call without a number means that no potency is given here. Active and inactive are the calls of the source. Calls follow the shape of the dose curve; as a rule, active = well fitted inhibition curve with a large enough effect; inconclusive = small, poorly fitted or top-dose-only effect; inactive = flat fitted curve, though single readings scatter.

For this experiment, the target named is Calcium and integrin-binding protein 1 (Homo sapiens) (UniProt Q99828). Briefly: Primary qHTS for Identification of Calcium Integrin Binding Protein 1 (CIB1) Competitor (AID 1508620).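 Also: GST tagged CIB1 binding a fluorescein labelled alphaIIb integrin peptide tracer; top concentration of the series differs between compounds.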 The following applies: CIB1-GST / FITC-alphaIIb peptide fluorescence polarization; series mostly up to 114 µM. In a few lines: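 Fluorescence polarization competition: CIB1-GST (1 uM final) preincubated with compound 15 min at room temperature, then FITC-labeled alphaIIb peptide (100 nM final) added for another 15 min. Polarization read at Ex 480/Em 540.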
Chain of Calcium and integrin-binding protein 1 (Homo sapiens) (Q99828 whole entry, looked up): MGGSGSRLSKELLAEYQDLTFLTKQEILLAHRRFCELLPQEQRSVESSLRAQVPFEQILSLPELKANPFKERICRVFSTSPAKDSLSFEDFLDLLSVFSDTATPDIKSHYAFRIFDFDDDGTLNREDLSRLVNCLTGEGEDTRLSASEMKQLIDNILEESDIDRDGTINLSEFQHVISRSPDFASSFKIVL
`Cc1nnc(-c2cnn(C)c2N)n1CCCn1ccnc1`: the Potency result was “inactive”.
The value for `Nc1cc(S(=O)(=O)N2CCN(S(=O)(=O)c3ccc4c(c3)OCCO4)CC2)ccn1` was “inactive”; that for `CCn1cnc2c(NCc3cccnc3)nc(C#N)nc21` was “inactive”; that for `c1cncc(CNc2ncnc3ccc(-c4ccco4)cc23)c1` was “inactive”.
As to `Cc1ccc(OCCn2c(CCNC(=O)c3cccc4ccccc34)nc3ccccc32)cc1`, the Potency result is “inactive”.
Then `COc1nccc(-c2nc(Nc3ccc(F)c(F)c3)c3ccccc3n2)c1OC`, with “inactive”; and `CNc1cc2c(cc1S(=O)(=O)Nc1ccc(C)c(C)c1)CCC(=O)N2`, with “inactive”.
Regarding `COc1ccc(C(=O)Nc2ccc(-c3nc4ccccc4[nH]3)cc2)cc1OC`, the Potency result was “inactive”.
On to `O=C1Nc2ccccc2/C1=C\c1ccc(O)c(F)c1`, for which the Potency result was “inactive”.
For the compound `Cc1cccc(-n2cnc3cc(C(=O)N4CCC(N5CCOCC5)CC4)ccc32)c1`, the Potency result is “inactive”.
Then `Cn1nnnc1Sc1ncnc2scc(I)c12`, with “inactive”; and `Cc1ccsc1CN(C)c1ncnc2ccc(-c3oc(-c4ccccc4)nc3C)cc12`, with “inactive”; and `O=C(CN1C(=O)N/C(=C\c2cccn2-c2cccc(C(=O)O)c2)C1=O)Nc1ccc(F)cc1`, with “inactive”.
The value for `CCCn1c(C)nc2c(NCCN(CC)CC)nc(C)nc21` was “inactive”; that for `O=C(O)c1cccc(S(=O)(=O)N2CCN(S(=O)(=O)c3ccc4c(c3)OCCO4)CC2)c1` was “inactive”; that for `Cc1ccc(N[S+](=O)([O-])c2cc3c(cc2CCc2ccccc2)NC(=O)CO3)cc1C` was “inactive”.
Then `COc1cc(OC)c(C(CC(=O)N2CC(C)CC(C)C2)c2ccc3c(c2)OCO3)c(OC)c1` (centres undefined), with “inactive”.
For `CC(C)(C)OC(=O)N1CCN(c2ccc(NCc3cnc(-c4ccc(C#N)cc4)s3)cc2)CC1`, the Potency entry was “inactive”.
For `Cc1ccc(NS(=O)(=O)c2ccc3c(c2)CC(=O)N3)cc1C`, the Potency entry is “inactive”.
For `COc1cc(Nc2nc(-c3ccncc3)nc3ccccc23)ccc1Cl`, the Potency entry is “inactive”.
The value for `Oc1ccc(/C=C/c2c(F)cccc2F)c2cccnc12` was “inactive”; that for `Cc1ccc(S(=O)(=O)N2CCN(c3nc(C#N)nc4ccccc34)CC2)cc1` was “inactive”; that for `O=C(Cc1nnc(CNC(=O)c2ccccc2)s1)Nc1ccc(C(F)(F)F)cc1Cl` was “inactive”.
For the compound `CCOC(=O)C1CCN(C(=O)C2(NC(=O)Nc3ccc(F)cc3F)CCCCC2)CC1`, the Potency entry is “inactive”.
Turning to `Cc1ccc(NS(=O)(=O)c2cc3c(cc2/C=C/c2ccccc2)NC(=O)CO3)cc1C`, the Potency result was “inactive”.
The value for `Cc1cc(C)nc(NC(=S)N2CCN(c3ccccn3)CC2)c1` was “inactive”.
As for `N#Cc1nc(NCCCO)nc(Nc2ccccc2)n1`, the Potency entry was “inactive”.
The value for `Fc1cccc(Nc2nc(-c3ccncc3)nc3ccccc23)c1` was “inactive”; that for `N#CN1CCC(NS(=O)(=O)c2ccc(F)cc2)CC1` was “inactive”.
Take `CC(O)c1cc2c(s1)c1cnn(Cc3ccccc3F)c(=O)c1n2C` (centres undefined): the Potency result was “inactive”.
Turning to `O=C(CNC(=O)c1cccc2ccccc12)OC(C(=O)Nc1cc(C(F)(F)F)ccc1Cl)c1ccccc1` (centres undefined), the Potency result is “inactive”.
Then `Cc1ccc(C)c(OC2=NS(=O)(=O)c3ccccc32)c1`, with “inactive”.
The value for `Cc1ccc(NS(=O)(=O)c2ccc3c(c2)CCC(=O)N3C)cc1Cl` was “inactive”.
Take `O=C(NCCCc1cnc[nH]1)NCCCN(Cc1ccc(Cl)c(Cl)c1)c1ccc(Br)cn1`: the Potency result was “inactive”.
As to `Cc1cc(C)nc(NC(=S)N2CCN(c3ccc(N4CCCC4)nn3)CC2)c1`, the Potency result is “inactive”.
The value for `O=C(COC(=O)CNC(=O)C1CCCCC1)Nc1ccccc1Cl` was “inactive”; that for `O=C1CCc2cc(S(=O)(=O)Nc3cccc(Oc4ccccc4)c3)ccc2N1` was “inactive”.
The value for `Cc1nnc(-c2cnn(C)c2)n1CCCn1ccnc1` was “inactive”; that for `CN(Cc1cncn1C)c1ncnc2ccc(-c3ccc4c(c3)OCO4)cc12` was “inactive”.
